According to PubChem BioAssay (NCI):
Several values for one entry are separate records, joined by “and”; a condition that tells them apart may be missing. Equal values may be shown once. This is part of a sample that, as a whole, favours compounds with a hit. Of some 83,000 tested, about 20% had one in any assay.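 Method: cells in 96-well plates; compound added at one concentration; 48 h incubation; percent growth measured; values under 10 scored active.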 Some compounds were tested as several samples or in several runs, with calls that do not always agree. Activity calls are given as the source filed them.

Tests used:
Assay in all cases: NCI-60 one-dose screen, 48 h (100 = growth as untreated, 0 = no growth, -100 = all killed)
Settings in all cases: 10 µM
HOP-92 NSCLC = tested on: HOP-92 NSCLC
K-562 leukemia = tested on: K-562 leukemia
MALME-3M melanoma = tested on: MALME-3M melanoma
RXF 393 renal = tested on: RXF 393 renal
UACC-257 melanoma = tested on: UACC-257 melanoma
LOX IMVI melanoma = tested on: LOX IMVI melanoma
SK-MEL-28 melanoma = tested on: SK-MEL-28 melanoma
SK-MEL-2 melanoma = tested on: SK-MEL-2 melanoma
SN12C renal = tested on: SN12C renal
TK-10 renal = tested on: TK-10 renal
CAKI-1 renal = tested on: CAKI-1 renal
A498 renal = tested on: A498 renal
RPMI-8226 leukemia = tested on: RPMI-8226 leukemia
BT-549 breast = tested on: BT-549 breast
MDA-MB-435 melanoma = tested on: MDA-MB-435 melanoma
HCC-2998 colon = tested on: HCC-2998 colon
OVCAR-3 ovarian = tested on: OVCAR-3 ovarian

Row | Compound | growth (HOP-92 NSCLC) | growth (K-562 leukemia) | growth (MALME-3M melanoma) | growth (RXF 393 renal) | growth (UACC-257 melanoma) | growth (LOX IMVI melanoma) | growth (SK-MEL-28 melanoma) | growth (SK-MEL-2 melanoma) | growth (SN12C renal) | growth (TK-10 renal) | growth (CAKI-1 renal) | growth (A498 renal) | growth (RPMI-8226 leukemia) | growth (BT-549 breast) | growth (MDA-MB-435 melanoma) | growth (HCC-2998 colon) | growth (OVCAR-3 ovarian)
1 | COc1cc(C)c(-c2ccc(OC)c(=O)cc2C)c(OC)c1OC | 39.6% (inactive) and 85.5% (inactive) | 6.36% (active) and 85.8% (inactive) | 46.7% (inactive) and 95.3% (inactive) | -10.8% (active) and 115% (inactive) | 56.2% (inactive) and 97.6% (inactive) | 18% (inactive) and 106% (inactive) | 47.9% (inactive) and 103% (inactive) | 0.162% (active) and 113% (inactive) | 37.1% (inactive) and 98.3% (inactive) | 94.5% (inactive) and 94.2% (inactive) | 39.6% (inactive) and 86.1% (inactive) | -18% (active) and 86.9% (inactive) | 15% (inactive) and 94.4% (inactive) | 15.7% (inactive) and 120% (inactive) | -4.07% (active) and 99.6% (inactive) | 10.6% (inactive) and 114% (inactive) | –
2 | Cc1ccc(CNc2nc3ccc(OC/C(=C/F)CN)cc3o2)cn1 | 93.9% (inactive) | 108% (inactive) | 105% (inactive) | 69.1% (inactive) | 104% (inactive) | 88.4% (inactive) | 107% (inactive) | 110% (inactive) | -37.4% (active) | 71.9% (inactive) | 68.3% (inactive) | 58.4% (inactive) | 105% (inactive) | – | 99.6% (inactive) | 111% (inactive) | 109% (inactive)
